# Assay results reported in paper PMC11062922 (Nature Chemical Biology, 2023).
# Read-outs that look alike come from different tables or passages of the source.
# Columns and labels:
# Parameters in all cases: species or system human, MV4-11 + K-562 + COLO205 + SK-N-BE2 + OVCAR-8
# CSNK1D = conditions: read-out: apparent Kd, n = 1
# CSNK1E = conditions: read-out: apparent Kd, n = 1
# MAPK14 = conditions: read-out: apparent Kd, n = 1
# MAPKAPK2 = conditions: read-out: apparent Kd, n = 1
# CLK4 = conditions: read-out: apparent Kd; compound concentrations:100 nM and 1000 nM (sheet 'Samples'); n = 1
# CSNK2A1;CSNK2A3 = conditions: read-out: apparent Kd; compound concentrations:100 nM and 1000 nM (sheet 'Samples'); n = 1
# FER = conditions: read-out: apparent Kd; compound concentrations:100 nM and 1000 nM (sheet 'Samples'); n = 1
# FES = conditions: read-out: apparent Kd; compound concentrations:100 nM and 1000 nM (sheet 'Samples'); n = 1
# GRK6 = conditions: read-out: apparent Kd; compound concentrations:100 nM and 1000 nM (sheet 'Samples'); n = 1
# IGF1R = conditions: read-out: apparent Kd; compound concentrations: 100 nM and 1000 nM (sheet 'Samples'), CATDS: 0.29362976208520802; n = 1
# INSR = conditions: read-out: apparent Kd; compound concentrations:100 nM and 1000 nM (sheet 'Samples'); n = 1
# PIM1 = conditions: read-out: apparent Kd; compound concentrations:100 nM and 1000 nM (sheet 'Samples'); n = 1
# PIM2 = conditions: read-out: apparent Kd; compound concentrations:100 nM and 1000 nM (sheet 'Samples'); n = 1
# TNK1 = conditions: read-out: apparent Kd; compound concentrations:100 nM and 1000 nM (sheet 'Samples'); n = 1
# CSNK1A1 = conditions: read-out: apparent Kd, compound concentrations: 100 nM and 1000 nM (sheet 'Samples'), n = 1
# DJA1 = system: T1, DJA1; conditions: read-out: apparent Kd; compound concentrations: 100 nM and 1000 nM (sheet 'Samples'), CATDS: 7.1447025322651805E-2; n = 1
# T1 construct: gene DNAJA1
# MAPK10 = conditions: read-out: apparent Kd; compound concentrations: 100 nM and 1000 nM (sheet 'Samples'), CATDS: 7.1245555578464306E-2; n = 1
# MAPK11 = conditions: read-out: apparent Kd; compound concentrations: 100 nM and 1000 nM (sheet 'Samples'), CATDS: 7.9204394656965396E-2; n = 1
# NQO2 = conditions: read-out: apparent Kd; compound concentrations: 100 nM and 1000 nM (sheet 'Samples'), CATDS: 7.6337001924779102E-2; n = 1
# FLT3 = conditions: read-out: apparent Kd; compound concentrations: 100 nM and 1000 nM (sheet 'Samples'), CATDS: 0.137141810176551; n = 1
# MAP2K1 = conditions: read-out: apparent Kd; compound concentrations: 100 nM and 1000 nM (sheet 'Samples'), CATDS: 0.12402883868582899; n = 1
# MAP3K12 = conditions: read-out: apparent Kd; compound concentrations: 100 nM and 1000 nM (sheet 'Samples'), CATDS: 0.14214405219183901; n = 1
# PIK3C2A = conditions: read-out: apparent Kd; compound concentrations: 100 nM and 1000 nM (sheet 'Samples'), CATDS: 0.1177028048525; n = 1
# PLK1 = conditions: read-out: apparent Kd; compound concentrations: 100 nM and 1000 nM (sheet 'Samples'), CATDS: 0.134584248305568; n = 1
# MERTK = conditions: read-out: apparent Kd; compound concentrations: 100 nM and 1000 nM (sheet 'Samples'), CATDS: 0.12955803655980599; n = 1
# PIK3CD = conditions: read-out: apparent Kd; compound concentrations: 100 nM and 1000 nM (sheet 'Samples'), CATDS: 0.42646415805735; n = 1
# [1] = compound concentrations:100 nM and 1000 nM (sheet 'Samples')
smiles,measurement,setting,value
Fc1ccc(-c2ncn(C3CCNCC3)c2-c2ccnc(Oc3ccc(F)c(F)c3)n2)cc1 [SB-253228],potency estimated from few doses,CSNK1D; [1],505 nM
same,potency estimated from few doses,CSNK1E; [1],1260 nM
same,potency estimated from few doses,MAPK14; [1],395 nM
same,potency estimated from few doses,MAPKAPK2; [1],125 nM
COc1cc2c(cc1Nc1nc(Nc3ccsc3C(N)=O)c3cc[nH]c3n1)N(C(=O)CN(C)C)CCC2(C)C [GSK2163632A],potency estimated from few doses,CLK4,1180 nM
same,potency estimated from few doses,CSNK2A1;CSNK2A3,1950 nM
same,potency estimated from few doses,FER,82.7 nM
same,potency estimated from few doses,FES,212 nM
same,potency estimated from few doses,GRK6,2050 nM
same,potency estimated from few doses,IGF1R,22 nM
same,potency estimated from few doses,INSR,6.22 nM
same,potency estimated from few doses,PIM1,647 nM
same,potency estimated from few doses,PIM2,1920 nM
same,potency estimated from few doses,TNK1,599 nM
CCOc1nccc(-c2c(-c3ccc(F)cc3)ncn2C2CCNCC2)n1 [SB-249175],potency estimated from few doses,CSNK1A1; CATDS: 0.102503652768427,294 nM
same,potency estimated from few doses,"CSNK1D; compound concentrations: 100 nM and 1000 nM (sheet 'Samples'), CATDS: 0.31219473795395603",16.6 nM
same,potency estimated from few doses,"CSNK1E; compound concentrations: 100 nM and 1000 nM (sheet 'Samples'), CATDS: 0.18119769412776501",46.9 nM
same,potency estimated from few doses,DJA1,1630 nM
same,potency estimated from few doses,MAPK10,1660 nM
same,potency estimated from few doses,MAPK11,935 nM
same,potency estimated from few doses,"MAPK14; compound concentrations: 100 nM and 1000 nM (sheet 'Samples'), CATDS: 0.21634918417803001",31.9 nM
same,potency estimated from few doses,"MAPKAPK2; compound concentrations: 100 nM and 1000 nM (sheet 'Samples'), CATDS: 0.24140517483875701",25.8 nM
same,potency estimated from few doses,NQO2,1130 nM
CC(C)(C)n1cnc2c(N)ncnc21 [SKF-97359],potency estimated from few doses,CSNK1A1; CATDS: 0.118789019342549,1870 nM
same,potency estimated from few doses,"CSNK1D; compound concentrations: 100 nM and 1000 nM (sheet 'Samples'), CATDS: 0.12511674231417799",1680 nM
same,potency estimated from few doses,"CSNK1E; compound concentrations: 100 nM and 1000 nM (sheet 'Samples'), CATDS: 0.10783492256042899",2330 nM
same,potency estimated from few doses,FLT3,1410 nM
same,potency estimated from few doses,MAP2K1,1710 nM
same,potency estimated from few doses,MAP3K12,1320 nM
same,potency estimated from few doses,PIK3C2A,1910 nM
same,potency estimated from few doses,PLK1,1460 nM
COc1nccc(-c2c(-c3ccc(F)cc3)ncn2CCCN2CCOCC2)n1 [SB-282852],potency estimated from few doses,"CSNK1D; compound concentrations: 100 nM and 1000 nM (sheet 'Samples'), CATDS: 0.15826837082796799",746 nM
same,potency estimated from few doses,"CSNK1E; compound concentrations: 100 nM and 1000 nM (sheet 'Samples'), CATDS: 0.12159851027947199",1580 nM
same,potency estimated from few doses,"MAPK14; compound concentrations: 100 nM and 1000 nM (sheet 'Samples'), CATDS: 0.160477931801707",722 nM
same,potency estimated from few doses,"MAPKAPK2; compound concentrations: 100 nM and 1000 nM (sheet 'Samples'), CATDS: 0.19368451795267799",478 nM
same,potency estimated from few doses,MERTK,1280 nM
same,potency estimated from few doses,PIK3CD,128 nM
